# Test results as given in PubChem BioAssay (NCATS).
# Inconclusive results are not listed. Entries that show only a call come without a potency. Active and inactive are the calls of the source. Calls come from the whole dose curve; as a rule, active = well fitted curve in the direction sought with a large enough effect; inconclusive = small, poorly fitted or top-dose-only effect, or another doubt; inactive = no such curve, though single readings can be large; an effect the other way counts as inactive or inconclusive.
# Assays:
# [1] = qHTS of pediatric cancer cell lines to identify multiple opportunities for drug repurposing: Confirmatory screen for A673 cells (AID 1347110);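 note: cells exposed to compound for 48 h before the viability read; nearly all actives have a fitted effect of over 65% in size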; note: potency is the fitted concentration of half-maximal effect
# Procedure, shortened: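 Cells plated at 500-1,000/well were treated five hours later with multi-point dilutions up to 46 µM final. After two days, CellTiter-Glo was added and luminescence read.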
# [2] = qHTS of pediatric cancer cell lines to identify multiple opportunities for drug repurposing: Confirmatory screen for BT-12 cells (AID 1347112); note: potency is the fitted concentration of half-maximal effect;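 note: viability read after 48 h of compound exposure; nearly all actives have a fitted effect of over 55% in size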
# Procedure, shortened: (§1)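 Cells (500-1,000/well) rested 5 h, then received compounds for 48 h; metabolically active cells were measured by CellTiter-Glo luminescence. Final concentrations spanned up to 46 µM (MIPE, 11-point) or 0.59 nM-46 µM (NPC, 8-point) in primary screens, 11-point in follow-ups.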
# [3] = qHTS of pediatric cancer cell lines to identify multiple opportunities for drug repurposing: Confirmatory screen for DAOY cells (AID 1347114); note: nearly all actives have a fitted effect of over 65% in size; note: potency is the fitted concentration of half-maximal effect
# Procedure, shortened: (§2)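 Viability measured as metabolically active cells via CellTiter-Glo luminescence following 48 hours of compound exposure, 11-point dilutions in confirmatory testing. 500-1,000 cells/well plated 5 hours before dosing; controls were DMSO and 2.3 µM bortezomib.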
# [4] = qHTS of pediatric cancer cell lines to identify multiple opportunities for drug repurposing: Confirmatory screen for NB-EBc1 cells (AID 1347115);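 note: cells exposed to compound for 48 h before the viability read; nearly all actives have a fitted effect of over 45% in size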; note: potency is the fitted concentration of half-maximal effect
# Procedure, shortened: as §1
# [5] = qHTS of pediatric cancer cell lines to identify multiple opportunities for drug repurposing: Confirmatory screen for MG 63 (6-TG R) cells (AID 1347119); note: nearly all actives have a fitted effect of over 55% in size; note: potency is the fitted concentration of half-maximal effect
# Procedure, shortened: as §1
# [6] = qHTS of pediatric cancer cell lines to identify multiple opportunities for drug repurposing: Confirmatory screen for control Hh wild type fibroblast cells (AID 1347121); note: nearly all actives have a fitted effect of over 70% in size; note: potency is the fitted concentration of half-maximal effect
# Procedure, shortened: as §1
# [7] = qHTS of pediatric cancer cell lines to identify multiple opportunities for drug repurposing: Confirmatory screen for U-2 OS cells (AID 1347122); note: nearly all actives have a fitted effect of over 65% in size; note: potency is the fitted concentration of half-maximal effect
# Procedure, shortened: as §1
# [8] = qHTS of pediatric cancer cell lines to identify multiple opportunities for drug repurposing: Confirmatory screen for Saos-2 cells (AID 1347127); note: nearly all actives have a fitted effect of over 60% in size; note: potency is the fitted concentration of half-maximal effect
# Procedure, shortened: as §1
# [9] = qHTS of pediatric cancer cell lines to identify multiple opportunities for drug repurposing: Confirmatory screen for OHS-50 cells (AID 1347128);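 note: compound exposure lasted 48 h at 37 degrees C; nearly all actives have a fitted effect of over 55% in size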; note: potency is the fitted concentration of half-maximal effect
# Procedure, shortened: as §1
# [10] = qHTS of pediatric cancer cell lines to identify multiple opportunities for drug repurposing: Confirmatory screen for SK-N-MC cells (AID 1347111);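 note: potency is the fitted concentration of half-maximal effect; cells exposed to compound for 48 h before the readout; nearly all actives have a fitted effect of over 70% in size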
# Procedure, shortened: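 Seed 500-1,000 cells/well; rest 5 h at 37 degrees C. Pin-transfer compounds, 11-point titration. Incubate 48 h. Add CellTiter-Glo, 15 min RT, read luminescence.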
# [11] = qHTS of pediatric cancer cell lines to identify multiple opportunities for drug repurposing: Confirmatory screen for BT-37 cells (AID 1347117); note: nearly all actives have a fitted effect of over 55% in size; note: potency is the fitted concentration of half-maximal effect
# Procedure, shortened: as §1
# [12] = qHTS of pediatric cancer cell lines to identify multiple opportunities for drug repurposing: Confirmatory screen for Rh41 cells (AID 1347123);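 note: 48 h compound exposure; nearly all actives have a fitted effect of over 60% in size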; note: potency is the fitted concentration of half-maximal effect
# Procedure, shortened: as §1
# [13] = qHTS of pediatric cancer cell lines to identify multiple opportunities for drug repurposing: Confirmatory screen for Rh18 cells (AID 1347125); note: nearly all actives have a fitted effect of over 55% in size; note: potency is the fitted concentration of half-maximal effect
# Procedure, shortened: as §1
# [14] = qHTS of pediatric cancer cell lines to identify multiple opportunities for drug repurposing: Confirmatory screen for SK-N-SH cells (AID 1347129);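 note: cells exposed to compound for 48 h before viability read; nearly all actives have a fitted effect of over 60% in size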; note: potency is the fitted concentration of half-maximal effect
# Procedure, shortened: as §1
# [15] = qHTS of pediatric cancer cell lines to identify multiple opportunities for drug repurposing: Confirmatory screen for SJ-GBM2 cells (AID 1347116); note: nearly all actives have a fitted effect of over 60% in size
# Procedure, shortened: as §2
# [16] = qHTS of pediatric cancer cell lines to identify multiple opportunities for drug repurposing: Confirmatory screen for LAN-5 cells (AID 1347113); note: nearly all actives have a fitted effect of over 65% in size; note: potency is the fitted concentration of half-maximal effect
# Procedure, shortened: as §1
# [17] = qHTS of pediatric cancer cell lines to identify multiple opportunities for drug repurposing: Confirmatory screen for TC32 cells (AID 1347118)
# Procedure, shortened: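 Measured quantity: luminescence from CellTiter-Glo, reflecting metabolically active TC32 cells following 48 h of compound. Curves came straight from multi-point titrations, with 8 or 11 points in primary and 11 in confirmatory screening.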
# [18] = qHTS of pediatric cancer cell lines to identify multiple opportunities for drug repurposing: Confirmatory screen for RD cells (AID 1347124)
# Procedure, shortened: as §1
compound,measurement,setting,value
CC(C)CN(C[C@@H](O)[C@H](Cc1ccccc1)NC(=O)O[C@H]1CO[C@H]2OCC[C@H]21)S(=O)(=O)c1ccc(N)cc1,Potency,[1],inactive
same,Potency,[2],inactive
same,Potency,[3],inactive
same,Potency,[4],inactive
same,Potency,[5],inactive
same,Potency,[6],inactive
same,Potency,[7],inactive
same,Potency,[8],inactive
same,Potency,[9],inactive
O=C1NC(=O)C(c2cnc3ccccn23)=C1c1cn2c3c(cccc13)CN(C(=O)N1CCOCC1)CC2,Potency,[10],14.7 µM (active)
same,Potency,[4],2.93 µM (active)
same,Potency,[11],16.5 µM (active)
same,Potency,[6],inactive
same,Potency,[7],inactive
same,Potency,[12],0.0185 µM (active)
same,Potency,[13],inactive
same,Potency,[8],inactive
same,Potency,[9],10.4 µM (active)
CN1CCN(c2ncc(-c3cc(Cl)cc(Cl)c3Cl)c(N)n2)CC1,Potency,[3],inactive
same,Potency,[4],inactive
same,Potency,[11],26.1 µM (active)
same,Potency,[5],inactive
same,Potency,[6],inactive
same,Potency,[7],inactive
same,Potency,[12],inactive
same,Potency,[8],inactive
same,Potency,[9],inactive
same,Potency,[14],20.9 µM (active)
CC1(COc2ccc3c(c2)ncn3-c2ccc3cccc(N4CCC(N)CC4)c3n2)COC1,Potency,[1],7.37 µM (active)
same,Potency,[3],20.8 µM (active)
same,Potency,[4],inactive
same,Potency,[5],inactive
same,Potency,[6],inactive
same,Potency,[7],10.4 µM (active)
same,Potency,[12],8.27 µM (active)
same,Potency,[13],inactive
same,Potency,[8],inactive
same,Potency,[14],10.5 µM (active)
Cc1nn(Cc2ccccc2Cl)c(C)c1CN(C)CC(O)COc1ccc(Cl)cc1 (stereo unspecified),Potency,[3],23.3 µM (active)
same,Potency,[4],inactive
same,Potency,[15],inactive
same,Potency,[6],inactive
same,Potency,[7],18.5 µM (active)
CCC(c1ccc(O)cc1)C(CC)c1ccc(O)cc1 (stereo unspecified),Potency,[1],inactive
same,Potency,[10],9.27 µM (active)
same,Potency,[11],10.4 µM (active)
same,Potency,[5],8.27 µM (active)
same,Potency,[6],inactive
same,Potency,[7],inactive
same,Potency,[8],inactive
same,Potency,[14],inactive
COC(=O)Nc1ccc(-c2nc(N3CCOCC3)c3cnn(C4CCN(C(=O)OC)CC4)c3n2)cc1,Potency,[1],2.93 µM (active)
same,Potency,[10],4.65 µM (active)
same,Potency,[16],8.27 µM (active)
same,Potency,[11],3.69 µM (active)
same,Potency,[5],1.31 µM (active)
same,Potency,[12],2.61 µM (active)
same,Potency,[9],16.5 µM (active)
same,Potency,[14],4.18 µM (active)
CNC(=O)[C@H](CC1=CN=C2C=CCC=C12)NC(=O)[C@@H](CC(=O)NO)CC(C)C,Potency,[1],14.7 µM (active)
same,Potency,[2],2.61 µM (active)
same,Potency,[11],0.827 µM (active)
same,Potency,[5],1.47 µM (active)
same,Potency,[7],4.14 µM (active)
same,Potency,[12],2.93 µM (active)
same,Potency,[13],1.47 µM (active)
same,Potency,[14],inactive
Nc1[nH]nc2nnc(-c3c(-c4ccccc4)nn4ccccc34)cc12,Potency,[1],13.1 µM (active)
same,Potency,[3],inactive
same,Potency,[12],inactive
same,Potency,[13],20.8 µM (active)
same,Potency,[14],inactive
COc1cc2c(cc1Cc1cccc(Cl)c1F)c(=O)c(C(=O)O)cn2[C@H](CO)C(C)C,Potency,[10],14.7 µM (active)
same,Potency,[15],inactive
same,Potency,[17],13.1 µM (active)
same,Potency,[6],inactive
same,Potency,[7],inactive
same,Potency,[12],16.5 µM (active)
same,Potency,[13],inactive
Cc1ccc2c(c1)C(=O)[C@]1(O)CCN(c3ccccc3)C1=N2,Potency,[2],inactive
same,Potency,[16],inactive
same,Potency,[3],inactive
same,Potency,[4],inactive
same,Potency,[15],inactive
same,Potency,[11],inactive
same,Potency,[12],11.7 µM (active)
same,Potency,[18],inactive
same,Potency,[9],inactive
same,Potency,[14],inactive
COc1cc2ncnc(Nc3cc(Br)c(O)c(Br)c3)c2cc1OC,Potency,[2],inactive
same,Potency,[4],inactive
same,Potency,[15],inactive
same,Potency,[5],inactive
same,Potency,[6],inactive
same,Potency,[13],inactive
same,Potency,[8],inactive
same,Potency,[9],inactive
Cc1csc(-c2nnc(Nc3ccc(Oc4ncccc4-c4ccnc(N)n4)cc3)c3ccccc23)c1,Potency,[1],9.27 µM (active)
same,Potency,[10],0.0261 µM (active)
same,Potency,[3],23.3 µM (active)
same,Potency,[6],inactive
same,Potency,[13],inactive
same,Potency,[9],inactive
same,Potency,[14],6.62 µM (active)
C[C@H](c1ccc(F)cc1CCCC(=O)O)N(c1cc(F)ccc1F)S(=O)(=O)c1ccc(Cl)cc1,Potency,[1],inactive
same,Potency,[2],inactive
same,Potency,[16],inactive
same,Potency,[4],inactive
same,Potency,[11],inactive
same,Potency,[5],inactive
same,Potency,[6],inactive
same,Potency,[7],inactive
same,Potency,[12],inactive
same,Potency,[8],inactive
same,Potency,[14],inactive
CN1N=C(N)c2cn([C@@H]3O[C@H](COP(=O)(O)O)[C@@H](O)[C@@H]3O)c3ncnc1c23,Potency,[10],3.69 µM (active)
same,Potency,[17],0.737 µM (active)
same,Potency,[5],0.827 µM (active)
same,Potency,[12],1.17 µM (active)
same,Potency,[13],0.329 µM (active)
same,Potency,[8],1.85 µM (active)
same,Potency,[9],1.17 µM (active)
same,Potency,[14],1.05 µM (active)
O=c1[nH]nc(OCCCc2ccc(Cl)cc2)c(NCc2cccnc2)c1Br,Potency,[10],16.5 µM (active)
same,Potency,[3],5.22 µM (active)
same,Potency,[4],13.1 µM (active)
same,Potency,[5],5.22 µM (active)
same,Potency,[6],10.4 µM (active)
same,Potency,[7],7.37 µM (active)
same,Potency,[12],10.4 µM (active)
same,Potency,[8],inactive
